Screening data deposited in PubChem by National Center for Advancing Translational Sciences (NCATS).
BAZ2B inh – inhibitors of human BAZ2B bromodomain | Q9UIF8 | AlphaScreen BAZ2B-H3K14Ac peptide displacement | Potency, µM (highest dose often 114 µM), for the others: at the top dose activity change, negative = inhibition, actives largely listed as inhibitors | 360,000 compounds, 4.4% hits | AID 504333; note: % is set by controls: 0 for no effect and ±100 for the full control effect; nearly all actives have a fitted effect of over 60% in size
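AlphaScreen luminescence quantifies BAZ2B engagement of H3K14Ac peptide; the protein and biotinylated peptide are both at 50 nM final, buffer PBS pH 7.4 with 0.01% Tween-20, all steps at room temperature.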
ALOX12 inh – inhibitors of human 12S-lipoxygenase ALOX12. 580,000 compounds, 1.1% hits. P18054. purified 12hLO, xylenol orange hydroperoxide absorbance. Potency, µM (titrated, usually from 108 µM), without a hit: at the top dose activity change, negative = inhibition, usual class: inhibitors; note: % is set by controls: 0 for no effect and ±100 for the full control effect
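Purified human 12hLO at 150 nM in 25 mM Hepes, 0.01% Triton X-100, pH 7.0, preincubated 15 min at room temperature with compound. Reaction started with 40 uM arachidonic acid, 30 min at room temperature. Hydroperoxide measured by Fe-xylenol orange, 573/405 nm absorbance ratio.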
JMJD2A Tudor inh – blocks the human JMJD2A Tudor domain. O75164. AlphaScreen JMJD2A-Tudor / H3K4me3 peptide binding. Potency, µM (series often up to 114 µM), inactives show at the highest dose activity change, negative = inhibition, usual class: inhibitors. 390,000 compounds, 4.4% hits; note: % is set by controls: 0 for no effect and ±100 for the full control effect; nearly all actives have a fitted effect of over 50% in size
G9a inh – blocks human histone lysine methyltransferase G9a. Potency, µM (series often up to 102 µM), inactives show at the highest dose activity, negative = inhibition, actives largely listed as inhibitors. 350,000 compounds, 8.8% hits. G9a H3K9 monomethylation, AlphaScreen, 2 h; note: % is set by controls: 0 for no effect and ±100 for the full control effect; nearly all actives have a fitted effect of over 75% in size
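AlphaScreen read-out: biotin-H3K9 peptide (500 nM) methylation by 20 nM enzyme with 20 uM SAM, 2 h at room temperature after 15 min compound preincubation; anti-monomethyl H3K9 antibody plus donor/acceptor beads, 10 min dark.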
PLK1 PBD inh – blocks phosphopeptide binding to human PLK1 polo-box domain; P53350; Plk1 PBD binding of FITC phosphopeptide, fluorescence polarization; Potency, µM, for inactives: max response, negative = inhibition, most hits filed as inhibitors; 360,000 compounds, 2.8% hits; AID 720504; note: series mostly up to about 57 µM; % is set by controls: 0 for no effect and ±100 for the full control effect; nearly all actives have a fitted effect of over 65% in size
HP1b chromo inh – HP1-beta chromodomain-methylated histone interaction inhibition; P83916; AlphaScreen HP1-beta / biotin-H3K9me3 peptide binding; Potency, µM (top dose mostly 114 µM), for inactives: at the top dose activity change, negative = inhibition, most hits filed as inhibitors; 390,000 compounds, 0.56% hits; AID 540317; note: nearly all actives have a fitted effect of over 70% in size
Target sequence (P83916 whole entry, looked up): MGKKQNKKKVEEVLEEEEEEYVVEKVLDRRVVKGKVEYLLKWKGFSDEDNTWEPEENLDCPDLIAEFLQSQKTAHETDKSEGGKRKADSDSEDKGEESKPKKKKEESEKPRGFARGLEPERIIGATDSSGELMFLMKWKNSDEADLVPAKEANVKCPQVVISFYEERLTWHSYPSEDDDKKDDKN
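AlphaScreen: HP1-beta (50 nM) preformed 30 min with biotin-H3(1-18)K9me3 peptide (50 nM) in PBS pH 7.4, 0.01% Tween-20. Compound added for 30 min at RT, then streptavidin donor/nickel chelate acceptor beads (10 ug/mL) for 30 min.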
An asterisk follows results filed as active; ? = inconclusive; · = no result given; [ ] = dose if it differs, or a comment. In the library only some 9% were active in any assay of this set; here they are far more common. Calls come from the whole dose curve; as a rule, active = well fitted curve in the direction sought with a large enough effect; inconclusive = small, poorly fitted or top-dose-only effect, or another doubt; inactive = no such curve, though single readings can be large; an effect the other way counts as inactive or inconclusive. Potency is the fitted concentration of half-maximal effect.

SMILES	BAZ2B inh	ALOX12 inh	JMJD2A Tudor inh	G9a inh	PLK1 PBD inh	HP1b chromo inh
CC(=O)C1=C(NC(=O)c2ccccc2F)C[C@@H]2[C@H]1C2(C)C	-9.6%	?	-12.8%	56.2µM*	-2.2%	35.4%
CCN(CC)c1ccc(CNc2nc3ccccc3n2C(C)C)cc1	-31.0%	-1.7%	?	?	18.9µM*	2.7%
COCCn1c(SCC(=O)Nc2ccccc2C(F)(F)F)nc2ccccc2c1=O	6.5%	21.1%	-9.6%	·	-7.9%	38.0%
CCOC(=O)CNC(=O)CSc1nc(-c2ccc(C)cc2)ns1	-2.7%	-2.9%	5.8%	50.1µM*	-25.6%	53.0%
COc1ccc(N2CCN(CC(=O)NC(C)c3ccccc3)CC2)cc1 (stereo not drawn)	-2.9%	-73.6%	-14.4%	-9.7%	-19.5%	-0.5%
Cc1c(Cl)cccc1NCc1cc(=O)n2[nH]c(-c3ccccc3)nc2n1	·	-14.6%	·	·	·	·
COC(=O)CCSc1cc(NCCOC(C)=O)c([N+](=O)[O-])c2nonc12	-10.6%	?	-7.7%[57.1 µM]	25.8%	-8.7%	-6.1%[57 µM]
COc1cccc(C2=CC(c3ccc(N(C)C)cc3)n3nnnc3N2)c1 (stereo not drawn)	-34.0%	-22.0%	-6.2%	?	4.7%	45.2%
COc1ccc(NC(=S)NC(=O)/C=C/c2ccco2)cc1	?	?	-14.5%	22.4µM*	-5.9%	2.9%
Cc1ccc(NC(=S)NNC(C)(C)C)cc1	-26.6%	68.5%	-19.6%	44.7µM*	-12.8%	0.5%
COc1cc(CNc2ccc3[nH]c(=O)[nH]c3c2)ccc1OCc1ccccc1	?	-8.3%	-29.6%	31.6µM*	-1.5%	5.0%
